The record followed here is PubChem BioAssay (Tox21).

Assay [1] has as its target Progesterone receptor (Homo sapiens) (UniProt P06401). Description: qHTS assay to identify small molecule agonists of the progesterone receptor (PR) signaling pathway (AID 1346784; calls by dose curve; note: nearly all actives have a fitted effect of over 30% in size; note: potency is the fitted concentration of half-maximal effect). The method in brief:
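HEK 293T PR-UAS-bla reporter cells, 2% charcoal-stripped FBS; 6 hr settle at 37C/5% CO2, compound (DMSO) 16 hr, LiveBLAzer B/G FRET substrate 2 hr RT, fluorescence intensity read.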

For assay [2] the target is unchanged. Description: qHTS assay to identify small molecule antagonists of the progesterone receptor (PR) signaling pathway (AID 1346795; active = well fitted inhibition curve with a large enough effect in the signal ratio in the repeat runs, not every such curve was filed as active; the % refers to the signal ratio; note: potency is the fitted concentration of half-maximal effect). Summed up:
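Beta-lactamase reporter, HEK293T PR-UAS-bla line; 2% charcoal-stripped FBS; 6 hr pre-incubation, 37C/5% CO2. Compound + R5020 1 nM final, 16 hr. LiveBLAzer B/G FRET substrate, 2 hr RT; fluorescence intensity read.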
Background: Quantitative high-throughput screening tests each substance at several concentrations.

Assay [3] can be described thus: qHTS assay to identify small molecule agonists of the TGF-beta/Smad signaling pathway - cell viability counter screen (AID 1346829). Note: top concentration of the series differs between compounds; nearly all actives have a fitted effect of over 45% in size. The method in brief: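 HEK 293T SBE-bla line, 5 hr compound exposure at 37 C, multiplexed CellTiter-Glo viability read by luminescence.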
Assay [4] is described as follows: qHTS assay to identify small molecule agonists of the TGF-beta/Smad signaling pathway (AID 1346859; active = well fitted activation curve with a large enough effect in the signal ratio in the repeat runs, not every such curve was filed as active; the % refers to the signal ratio; note: series mostly up to about 77 µM). Summed up: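 Read-out: fluorescence at 460 and 530 nm (405 nm excitation) after a 2 hr room-temperature incubation with beta-lactamase FRET substrate. SBE-bla HEK 293T cells had been treated with test compounds for 5 hr at 37 C.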
The nature of assay [5]: qHTS assay to identify small molecule agonists of the estrogen receptor alpha (ER-alpha) signaling pathway in the presence of an antagonist - cell viability counter screen (AID 1259386).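 Note: series mostly up to about 92 µM; cells exposed to compounds for 22 h at 37 °C before the viability read; nearly all actives have a fitted effect of over 30% in size.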 Summed up: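 VM7Luc4E2, stripped-serum pre-culture 5 d; 24hr plating; +ICI-182,780 10.0nM final; cpds 15 conc, 22hr, 37C/5% CO2; CellTiter-Fluor added at 21hr, fluorescence 1hr later.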
Assay [6] in a line: qHTS assay to identify small molecule antagonists of the TGF-beta/Smad signaling pathway - cell viability counter screen (AID 1346824). Note: nearly all actives have a fitted effect of over 50% in size. The method in brief:
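SBE-bla HEK 293T cells, incubated overnight, then compound plus 0.25 ng/mL TGF-beta1 (stock added) for 5 hr at 37 C. Viability was read in the same wells by CellTiter-Glo luminescence after 30 min at room temperature.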

For assay [7], the target named is Thyrotropin-releasing hormone receptor (Homo sapiens) (UniProt P34981). Description: qHTS assay to identify small molecule antagonists of the thyrotropin-releasing hormone receptor (TRHR) signaling pathway (AID 1346877; active = well fitted inhibition curve with a large enough effect in the repeat runs, not every such curve was filed as active; note: series mostly up to about 51 µM). Summed up:
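Intracellular calcium fluorescence, read kinetically every second over 3 min, reports TRH-evoked signalling in HEK293 cells carrying TRHR. Test compounds were added 5 min ahead of a 1 nM TRH challenge.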

A short description of assay [8]: qHTS assay to identify small molecule antagonists of the progesterone receptor (PR) signaling pathway - cell viability counter screen (AID 1346798). Note: series mostly up to about 92 µM; nearly all actives have a fitted effect of over 50% in size. The method in brief:
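Luminescence readout (CellTiter-Glo, 30 min, RT) of viability in PR-UAS-bla HEK293T cells exposed to compound and R5020 agonist for 16 hr at 37C, 5% CO2; run in the same wells as the beta-lactamase reporter read.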

The nature of assay [9]: qHTS assay to identify small molecule agonists of the progesterone receptor (PR) signaling pathway - cell viability counter screen (AID 1346799; calls by dose curve; note: nearly all actives have a fitted effect of over 45% in size). Summed up:
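HEK293T PR-UAS-bla, 3,000 cells/well, 2% charcoal-stripped FBS; 6 h settle, compound 16 h at 37C/5% CO2; LiveBLAzer 2 h RT, then CellTiter-Glo 30 min RT, luminescence read.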

Structures are written as SMILES. Unmarked numbers belong to inactive results. Records with an inconclusive call do not appear. The source made the active and inactive calls. Unless noted, calls come from the whole dose curve; as a rule, active = well fitted curve in the direction sought with a large enough effect in the repeat runs; inconclusive = weak or mixed curves; inactive = no such curve, though single readings can be large; an effect the other way counts as inactive or inconclusive.
% is set by controls: 0 for no effect and ±100 for the full control effect.

Thyrotropin-releasing hormone receptor (Homo sapiens), sequence (P34981 whole entry, looked up): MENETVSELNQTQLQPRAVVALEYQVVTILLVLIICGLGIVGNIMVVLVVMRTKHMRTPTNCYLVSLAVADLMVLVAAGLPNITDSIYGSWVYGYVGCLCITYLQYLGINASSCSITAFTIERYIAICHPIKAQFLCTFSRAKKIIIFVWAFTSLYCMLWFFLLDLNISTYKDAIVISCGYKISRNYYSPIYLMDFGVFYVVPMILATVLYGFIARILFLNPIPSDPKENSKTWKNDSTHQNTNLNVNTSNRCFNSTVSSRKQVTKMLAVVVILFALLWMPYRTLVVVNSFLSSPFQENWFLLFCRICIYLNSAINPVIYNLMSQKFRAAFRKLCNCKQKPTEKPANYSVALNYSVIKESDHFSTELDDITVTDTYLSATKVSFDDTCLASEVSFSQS
Progesterone receptor (Homo sapiens), sequence (P06401 whole entry, looked up): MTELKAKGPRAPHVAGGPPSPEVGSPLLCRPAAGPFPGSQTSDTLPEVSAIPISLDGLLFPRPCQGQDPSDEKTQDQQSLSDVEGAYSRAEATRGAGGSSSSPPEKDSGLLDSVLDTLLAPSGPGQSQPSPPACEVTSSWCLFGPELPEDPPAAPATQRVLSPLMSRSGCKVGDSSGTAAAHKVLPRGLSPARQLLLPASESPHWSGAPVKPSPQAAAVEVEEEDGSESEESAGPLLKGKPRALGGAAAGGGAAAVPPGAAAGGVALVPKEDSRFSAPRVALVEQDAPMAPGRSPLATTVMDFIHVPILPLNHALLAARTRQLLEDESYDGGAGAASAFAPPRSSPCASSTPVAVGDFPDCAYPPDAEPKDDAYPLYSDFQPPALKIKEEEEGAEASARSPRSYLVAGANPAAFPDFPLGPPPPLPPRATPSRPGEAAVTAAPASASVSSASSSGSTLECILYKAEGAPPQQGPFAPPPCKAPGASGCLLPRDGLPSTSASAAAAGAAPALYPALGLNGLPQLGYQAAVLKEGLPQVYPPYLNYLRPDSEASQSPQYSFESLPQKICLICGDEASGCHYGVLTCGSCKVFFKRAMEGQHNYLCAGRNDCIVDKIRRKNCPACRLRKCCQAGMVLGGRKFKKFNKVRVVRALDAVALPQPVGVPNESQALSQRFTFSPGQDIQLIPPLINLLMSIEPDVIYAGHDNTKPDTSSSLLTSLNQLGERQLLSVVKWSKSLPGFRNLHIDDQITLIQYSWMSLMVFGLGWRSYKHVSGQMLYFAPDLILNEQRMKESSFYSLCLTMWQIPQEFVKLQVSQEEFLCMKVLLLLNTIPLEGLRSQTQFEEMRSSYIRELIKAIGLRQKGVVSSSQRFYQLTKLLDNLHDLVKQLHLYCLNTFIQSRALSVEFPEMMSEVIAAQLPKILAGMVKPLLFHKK

Regarding `O=C1c2ccccc2C(=O)c2c1ccc(O)c2O`, the Potency entry in assay [1] and in assay [2] was “inactive” in each case. Further, the outcome in assay [3] and in assay [4] was inactive.

`C(/C=C/C=C/Nc1ccccc1)=Nc1ccccc1`: the Potency result in assay [5], in assay [1] and in assay [2] was “inactive” throughout. Moreover, the result in assay [6], in assay [3], in assay [4] and in [7] was inactive.

`SCCOCCOCCS`: the Potency result in assay [1], in assay [2], in assay [8] and in assay [9] was “inactive” each time. For the same compound, the outcome in assay [6], in assay [3], in assay [4] and in assay [7] was inactive.

Regarding `CCC(=O)O[C@]1(C(=O)COC)[C@@H](C)C[C@H]2[C@@H]3CCC4=CC(=O)C=C[C@]4(C)C3(F)[C@@H](O)C[C@@]21C` (stereo partly drawn), the Potency entry in [5] and in assay [2] was “inactive” each time. In addition, the Potency in assay [1] is 0.376 µM (active). The call in [6], in assay [3] and in [4] was inactive.

Take `CCc1cnc(C(=O)O)c(C(=O)O)c1`: the Potency entry in [1], in [2], in assay [8] and in assay [9] was “inactive” each time. In addition, the compound was classed as inactive in [6], in assay [3], in [4] and in assay [7].

`Clc1cccc(C(c2ccc3nc[nH]c3c2)n2ccnc2)c1` (stereo not drawn): the Potency entry in assay [1], in assay [2] and in [8] was “inactive” throughout. The outcome in assay [3], in assay [4] and in assay [7] was inactive.

In the case of `COc1ccc(C(=O)c2ccc(C)cc2)c(O)c1`, the Potency result in assay [5], in assay [1] and in assay [8] was “inactive” each time. Besides, in assay [2], the Potency was 19.5 µM (active). Further, the call in assay [3] was inactive.

Consider `CCCc1nc(C)c2c(=O)[nH]c(-c3cc(S(=O)(=O)N4CCN(CC)CC4)ccc3OCC)nn12`, for which the Potency entry in assay [5], in assay [1], in assay [2] and in assay [8] was “inactive” each time. In addition, the call in [3] and in assay [4] was inactive.

Consider `C1=COCCC1`, for which the Potency entry in assay [5], in assay [1], in [2] and in assay [8] was “inactive” each time. Moreover, the compound was classed as inactive in assay [6], in assay [3], in assay [4] and in assay [7].

For the compound `CCOCCn1c(N2CCCN(C)CC2)nc2ccccc21`, the Potency entry in assay [5], in assay [1], in [2] and in [9] was “inactive” in each case. In addition, the compound was classed as inactive in assay [3] and in assay [4].

Consider `CCC(C(=O)O)c1ccc(N2Cc3ccccc3C2=O)cc1` (stereo not drawn), for which the Potency entry in assay [5], in assay [1] and in assay [2] was “inactive” throughout. For the same compound, the call in [6], in assay [3] and in [7] was inactive.

Take `Cc1nc2sccn2c(=O)c1CCN1CCC(=C(c2ccc(F)cc2)c2ccc(F)cc2)CC1`: the Potency result in assay [5], in assay [1] and in assay [8] was “inactive” throughout. Moreover, the call in [6] and in assay [3] was inactive.

Regarding `COc1cc(C)c(Cc2cnc(N)nc2N)cc1OC`, the Potency result in assay [1], in [2] and in [8] was “inactive” each time. Besides, the result in assay [3], in assay [4] and in assay [7] was inactive.

In the case of `O=C(Nc1ccc2c(c1)Cc1ccccc1-2)C(F)(F)F`, the Potency entry in assay [1] is “inactive”. The Potency in assay [2] is 4.33 µM (active). For the same compound, the result in [6], in [3], in assay [4] and in [7] was inactive.

Take `Cc1ccc(NC(=O)c2ccc(CN3CCN(C)CC3)cc2)cc1Nc1nccc(-c2cccnc2)n1`: in assay [8], the Potency entry was “inactive”. Besides, the compound was classed as inactive in assay [3].

Turning to `O=C(O)c1cc(C(=O)O)c(C(=O)O)cc1C(=O)O`, the Potency entry in assay [5], in assay [1], in [2] and in assay [8] was “inactive” in each case. The compound was called inactive in assay [6], in [3] and in assay [4].

Regarding `O=C(O)CCc1nc2ccccc2[nH]1`, the Potency result in [1], in assay [2], in assay [8] and in [9] was “inactive” each time. The compound was called inactive in assay [6], in assay [3], in assay [4] and in assay [7].

`C[C@H](CN1CCCC1)C(=O)c1ccc(C(F)(F)F)cc1`: the Potency result in [5], in assay [1], in [2] and in assay [8] was “inactive” each time. Moreover, the outcome in [6], in assay [3], in [4] and in assay [7] was inactive.

Turning to `CCCc1ccc(OC)cc1`, the Potency entry in [5], in assay [1], in [8] and in assay [9] was “inactive” each time. Further, the compound was classed as inactive in assay [6], in assay [3] and in assay [4].

`c1ccc(-c2ccc(-c3ccccc3)cc2)cc1`: the activity change, negative = cytotoxicity in assay [5] was 0.383% [at 19 µM]; in assay [8] it was 3.71% [at 18.9 µM]; in assay [3], -3.25% [at 15.8 µM]. Also, the viability change, negative = cytotoxic in [6] was -15.2% [at 15.8 µM]. Besides, the activation in [4] was 0.211% [at 15.8 µM]. The activity, negative = inhibition in [7] is -0.349% [at 10.5 µM].

In the case of `C=CCCC`, the Potency entry in assay [5], in assay [1], in assay [2] and in [9] was “inactive” throughout. The compound was classed as inactive in [6], in assay [3], in assay [4] and in [7].

With `CCC(=O)O[C@@H]1C[C@H]2CC[C@]1(C)C2(C)C`, the Potency entry in [5], in [1], in assay [2] and in assay [8] was “inactive” each time. Moreover, the result in assay [3], in assay [4] and in [7] was inactive.

Take `CC[C@H](NC(C)C)[C@H](O)c1ccc(O)c2[nH]c(=O)ccc12`: the Potency entry in assay [5], in assay [1], in assay [2] and in assay [8] was “inactive” in each case. The result in assay [6], in assay [3], in assay [4] and in assay [7] was inactive.

For `CC(=O)CC/C=C(\C)CC/C=C(\C)CC/C=C(\C)CCC=C(C)C`, the Potency entry in assay [1] and in assay [2] was “inactive” in each case. The result in [6], in assay [3] and in assay [4] was inactive.

Regarding `CCOc1ccc(NC(C)=O)cc1N`, the Potency result in [5], in [1] and in assay [9] was “inactive” in each case. Further, the result in assay [6], in assay [3] and in [4] was inactive.

Turning to `CCC(CC)C(=O)O`, the Potency result in assay [1], in [2], in [8] and in assay [9] was “inactive” throughout. Moreover, the outcome in assay [3] and in [4] was inactive.

For `CO[C@@H]1[C@@H](O[C@@H]2O[C@H](C)[C@@H](O[C@H]3C[C@@](C)(O)[C@@H](O)[C@H](C)O3)[C@H](N(C)C)[C@H]2O)[C@@H](CC=O)C[C@@H](C)[C@@H](O[C@@H]2CC[C@H](N(C)C)[C@@H](C)O2)/C=C/C=C/C[C@@H](C)OC(=O)C[C@H]1OC(C)=O`, the Potency result in [5] and in assay [8] was “inactive” in each case. Besides, the compound was classed as inactive in assay [6], in [3] and in [4].

Take `Nc1nc(Cl)nc2c1ncn2[C@H]1C[C@H](O)[C@@H](CO)O1`: the Potency entry in assay [1], in assay [2] and in [8] was “inactive” in each case. The result in assay [6], in assay [3], in assay [4] and in assay [7] was inactive.

Turning to `COc1ccc(/C=C/c2cc(OC)cc(=O)o2)cc1`, the Potency entry in assay [5], in assay [1] and in assay [2] was “inactive” each time. The compound was classed as inactive in assay [6], in assay [3], in assay [4] and in [7].

As to `C=CC(C)(O)CC/C=C(/C)CCC=C(C)C` (stereo not drawn), the Potency result in assay [5], in assay [1], in assay [2] and in assay [9] was “inactive” in each case. Besides, the outcome in assay [6], in [3], in [4] and in assay [7] was inactive.

With `CCCCCCCCS`, the Potency result in assay [5], in assay [1], in [2] and in [8] was “inactive” in each case. Moreover, the outcome in [3] and in assay [4] was inactive.
